An excerpt weighted towards active compounds, which were near 2.2% of everything screened.
Myeloid diff MLP = induction of myeloid progenitor differentiation, primary screen, cell-based, flow cytometry, MLPCN library | ER-HoxA9 myeloid progenitors, lysozyme-GFP differentiation | calls only at 10 µM | 360,000 compounds, 1% hits;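 active = normalized GFP-positive differentiation at or above the plate's own cutoff, the solvent-only control mean plus 3 SD; inconclusive = no clear call, values can overlap the other calls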;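 note: cells exposed to compound for four days before flow analysis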
H9c2 protect = cardioprotection against H2O2-induced cell death, primary screen, uHTS, H9c2 cells, ATPLite luminescence; H9c2 cardiomyocytes, H2O2 injury protection, 2 h; 360,000 compounds, 0.63% hits; protection from H2O2 cell death, % at 20 µM;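 active = compounds giving at least 50% protection of heart cells from peroxide-induced death in the single-dose screen, raw or plate-pattern-corrected value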;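 note: 0% = DMSO wells with peroxide and 100% = DMSO wells without peroxide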
ABCB6 inh MLPCN = ABCB6 transporter inhibitors, primary screen, K562-ABCB6 cells, flow cytometry, MLPCN library. ATP-binding cassette sub-family B member 6 (Homo sapiens), Q9NP58. K562-ABCB6 porphyrin accumulation, 1 h; hits give low values. fluorescence ratio to DMSO, % at 10 µM. 360,000 compounds, 0.19% hits. AID 602162, 2011;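 active = fluorescence ratio to DMSO below 75%, the collection mean minus 3 SD; inconclusive = too few cells collected in the well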;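 note: signal is porphyrin accumulated inside mitochondria; 100% equals median channel fluorescence of DMSO control wells; lower ratio means ABCB6 inhibition with less porphyrin fluorescence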
Target sequence (Q9NP58 whole entry, looked up): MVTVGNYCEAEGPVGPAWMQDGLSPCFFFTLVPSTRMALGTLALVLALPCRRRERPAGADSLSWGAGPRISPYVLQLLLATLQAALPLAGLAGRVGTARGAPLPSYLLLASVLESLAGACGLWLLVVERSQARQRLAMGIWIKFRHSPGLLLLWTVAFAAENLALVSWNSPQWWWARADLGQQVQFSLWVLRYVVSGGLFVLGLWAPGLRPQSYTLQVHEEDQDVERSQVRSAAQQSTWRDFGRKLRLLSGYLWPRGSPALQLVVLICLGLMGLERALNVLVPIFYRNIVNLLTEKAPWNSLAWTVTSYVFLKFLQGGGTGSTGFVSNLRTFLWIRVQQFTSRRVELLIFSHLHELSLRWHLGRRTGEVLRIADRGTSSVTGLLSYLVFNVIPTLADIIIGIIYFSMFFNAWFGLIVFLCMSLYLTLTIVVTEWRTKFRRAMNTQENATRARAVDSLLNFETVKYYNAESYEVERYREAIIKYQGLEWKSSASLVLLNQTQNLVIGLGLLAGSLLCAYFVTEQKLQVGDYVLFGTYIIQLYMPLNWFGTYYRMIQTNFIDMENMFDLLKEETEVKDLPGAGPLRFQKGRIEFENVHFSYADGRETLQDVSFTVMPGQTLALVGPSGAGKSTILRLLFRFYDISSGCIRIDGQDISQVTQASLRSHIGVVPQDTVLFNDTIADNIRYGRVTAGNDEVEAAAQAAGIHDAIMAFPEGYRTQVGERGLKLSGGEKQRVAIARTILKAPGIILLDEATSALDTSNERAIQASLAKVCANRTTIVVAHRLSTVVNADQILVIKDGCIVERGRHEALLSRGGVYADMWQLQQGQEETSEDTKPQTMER
MIN6 prolif = inducers of MIN6 beta-cell proliferation, primary screen, ATP luminescence, uHTS; MIN6 cells proliferation, ATPlite luminescence, 48 h; cells starved in 0.2% serum; 100% = growth in 10% serum; proliferation, % at 10 µM; 330,000 compounds, 0.29% hits; AID 2380, 2010;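 active = compounds whose signal lies at least 3.5 SD above the mean of all wells on their plate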;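 note: 0% = DMSO-treated cells in low-serum medium and 100% = 10% serum control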
iPSC survival up = enhancers of single-cell hiPSC survival, primary screen, ATPlite luminescence; 100% = ROCK inhibitor wells, 0% = DMSO; survival enhancement, % at 20 µM; 360,000 compounds, 0.044% hits; AID 602274, 2012; in the data active = survival enhancement above about 18%;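 note: cells exposed to compounds for 16 hours before the ATP read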
ABCB6 inh CP1 = ABCB6 transporter inhibitors, confirmation, K562-ABCB6 cells, flow cytometry, cherry pick 1. shares compounds with ABCB6 inh MLPCN. K562-ABCB6 porphyrin accumulation, 1 h; hits give low values. ratio response (% of DMSO), % at 10 µM. 700 tested, under 10 active. AID 602430, 2012;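 active = repeat-averaged ratio response below 75% of DMSO, the collection mean minus 3 SD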;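 note: median porphyrin fluorescence at 575 nm with 488 nm excitation from mitochondria; lower ratio means less porphyrin signal so ABCB6 inhibition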
Numbers without * were called inactive; i = inactive; ? = inconclusive; . = not tested or not shown.

SMILES	Myeloid diff MLP	H9c2 protect	ABCB6 inh MLPCN	MIN6 prolif	iPSC survival up	ABCB6 inh CP1
COc1cc2c(cc1OC)C1=C(C#N)CN(CC(=O)O)CN1CC2	i	7.8	102.0	2.9	-1.0	.
CCc1ccc(-c2cc(C(=O)N/N=C/c3ccccn3)[nH]n2)cc1	i	14.9	90.0	-2.1	-1.0	.
Cc1ccc(F)c(S(=O)(=O)NC(=O)C2(C)CCN2C(=O)Cc2ccccc2Cl)c1 (configuration not stated)	i	1.5	94.0	.	0.5	100.0
Cc1ccc(C(=O)OCC(=O)c2c[nH]c3ccccc23)cc1S(=O)(=O)N1CCCCC1	i	-3.4	70.0*	0.3	1.6	99.0
Cc1ccc(F)c(S(=O)(=O)NC(=O)C2(C)CCN2C(=O)Cc2cc(F)ccc2F)c1 (configuration not stated)	i	0.1	102.0	.	1.9	98.0
CCCCN(C(=O)CCC(=O)OCC(=O)NCc1ccccc1)c1c(N)n(CCC)c(=O)[nH]c1=O	i	4.5	101.0	-1.1	4.6	102.0
O=C(C1CCN(S(=O)(=O)N2CCOCC2)CC1)N1CCN(c2ccc(F)cc2)CC1	i	1.8	96.0	-0.6	-0.4	.
COc1ccccc1/C=N/NC(=O)CSc1ccc2ccccc2n1	i	-0.2	90.0	0.0	0.0	.
O=c1[nH]c2ccccc2nc1/C=C/c1ccccc1	i	1.5	100.0	-3.9	0.4	.
Cc1ccccc1S(=O)(=O)NC(=O)C1(C)CCN1C(=O)CCc1ccc(Cl)cc1Cl (configuration not stated)	i	-4.7	97.0	.	-0.7	97.0
COc1ccc(C[C@H]2c3cc(O)c(OC)cc3CC[N+]2(C)[O-])cc1O (some centres not stated)	i	20.7	88.0	-2.6	-2.9	.
O=C(NCc1ccc(Cl)cc1)c1noc2c1CCCCC2	i	-6.4	95.0	-2.7	8.9	.
O=C(CN1c2cccc3cccc(c23)S1(=O)=O)NCc1ccccc1Cl	i	-8.2	74.0*	.	-4.4	103.0
Cc1cc(C)cc(CC(=O)N2CCC2(C)C(=O)NS(=O)(=O)c2cccc(F)c2)c1 (configuration not stated)	i	-1.6	100.0	.	-1.5	103.0
CCn1c(CC(=O)Nc2cccc(Cl)c2Cl)nnc1SCCOc1ccc(OC)cc1	i	-6.9	101.0	-1.5	0.5	.
Cc1ccc(N2C(=O)N(C(C)C)C(C)(C)CC2(C)O)cc1 (configuration not stated)	i	2.5	91.0	0.4	0.4	.
CCN(CC#CCC(O)(c1ccccc1)c1ccccc1)C(C)C	i	0.4	102.0	0.3	1.5	.
C/C(Cl)=C/Cn1c(SCC(C)C)nc2c1c(=O)[nH]c(=O)n2C	i	-21.7	95.0	2.6	4.6	.
CC1(C(=O)NS(=O)(=O)c2ccc(C#N)cc2)CCN1C(=O)Cc1cc(F)ccc1F (configuration not stated)	i	10.0	104.0	.	-0.3	99.0
O=C(O)CCn1c(SCc2cccc3ccccc23)nc2ccccc21	i	0.3	98.0	0.2	0.0	.
COc1ccc(OC)c(NC(=O)C2CC(=O)N(CCc3ccc(F)cc3)C2)c1 (configuration not stated)	i	8.5	48.0*	.	-0.2	100.0
N#Cc1cccc(NC(=O)N2CCC(c3nc4c(nnn4Cc4cccc(Cl)c4)c(=O)[nH]3)CC2)c1	i	0.6	90.0	-2.8	0.2	98.0
Cc1ccc(S(=O)(=O)NCCC(=O)O)cc1	i	1.1	102.0	0.6	0.7	.
Cc1ccccc1N1C(=O)[C@@H]2Cc3ccccc3CN2C1=O	i	3.1	68.0*	1.8	-1.8	98.0

Compound activity from PubChem BioAssay.
